Among the data in PubChem BioAssay are inhibition values, retold here.

Molecules are shown by their SMILES. Values without a mark were called inactive. How the calls were made is not given here.

For the experiment, the target named is Pantothenate synthetase (Mycobacterium tuberculosis (strain ATCC 25618 / H37Rv)) (UniProt P9WIL5). Put plainly: Recombinant Mtb pantothenate synthetase (PanC) inhibitors, coupled enzyme, confirmatory (AID 375).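 Further: 0% = full reaction with vehicle and 100% = no enzyme background.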 As to conditions: coupled enzyme assay; at 10 µM, active compounds read high.
Pantothenate synthetase (Mycobacterium tuberculosis (strain ATCC 25618 / H37Rv)), sequence (P9WIL5 whole entry, looked up): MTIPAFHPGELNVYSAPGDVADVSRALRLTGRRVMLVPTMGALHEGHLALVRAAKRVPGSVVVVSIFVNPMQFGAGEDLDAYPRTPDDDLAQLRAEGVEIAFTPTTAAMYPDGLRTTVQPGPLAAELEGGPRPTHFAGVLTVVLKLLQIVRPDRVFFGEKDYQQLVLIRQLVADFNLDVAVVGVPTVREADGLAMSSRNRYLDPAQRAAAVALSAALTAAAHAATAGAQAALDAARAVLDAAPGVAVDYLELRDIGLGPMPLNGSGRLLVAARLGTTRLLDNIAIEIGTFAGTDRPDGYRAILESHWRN
Turning to `CN(C)S(=O)(=O)c1ccc(C(=O)NCc2cccs2)cc1`, the inhibition was 4%. Next, `Cc1occc1-c1nnc(SCC(=O)NCC2CCCO2)n1C` (configuration not stated): 7%; `Cn1c(=O)c2c(nc(SCC(=O)O)n2Cc2cccc(C(F)(F)F)c2)n(C)c1=O`: 8%; `CCOC(=O)Cc1nnc2c(Nc3ccccc3F)nc3nonc3n12`: 7%. The value for `c1ccc2[nH]c(CSc3nnc(-c4ccncc4)o3)nc2c1` was 4%; that for `COC(=O)c1c(C#N)c(N)nc2c1CCC2` was 7%; that for `CC(C)N(C(=O)CSc1nnc(NC(=O)C2CCC2)s1)C(C)C` was 0%.

`CC(=O)NCc1nc2ccccc2n1C(C)C`: the inhibition was 0%. Next, `COCCNC(=O)CN1CCN(C(c2ccccc2)c2ccccc2)CC1`: 2%; `O=C(Cc1cccs1)Nc1ccccc1NC(=O)Cc1cccs1`: 0%.

Turning to `O=C1c2ccccc2C(=O)N1CCCCN1CCN(CCCCN2C(=O)c3ccccc3C2=O)CC1`, the inhibition is 5%. Next, `CCC(=O)Oc1ccc(C(CC)C(CC)c2ccc(OC(=O)CC)cc2)cc1` (configuration not stated): 0%. Take `C[C@]12C[C@H](O)[C@H]3[C@@H](CCC4=CC(=O)CC[C@@]43C)[C@@H]1CC[C@@H]2C(=O)CO`: the inhibition was 0%.

In the case of `c1ccc(-c2nnc(CN3CCC4(CC3)OCCO4)o2)cc1`, the inhibition is 1%.

Consider `CCN(CC(=O)NC(=O)NCc1ccco1)Cc1nc2ccccc2c(=O)[nH]1`, for which the inhibition is 0%.

On to `O=C1CCN(C(=O)c2ccccc2)C2CCCCC12` (configuration not stated), for which the inhibition was 0%. Turning to `CC(C)CNS(=O)(=O)c1ccc(CCC(=O)NCc2ccco2)cc1`, the inhibition was 2%.

Usually inhibition stands for the drop in the measured response relative to a control, in per cent.
